BAZ2B block: inhibitors of human BAZ2B bromodomain; Q9UIF8; AlphaScreen BAZ2B-H3K14Ac peptide displacement; Potency, µM (series often up to 114 µM), without a hit: at the highest dose activity change, negative = inhibition, hits mostly inhibitors; 4.4% of 360,000 active; AID 504333; further: on the % scale 0 is the no-effect control and ±100 the full control effect; nearly all actives have a fitted effect of over 60% in size
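BAZ2B (50 nM) with biotin-H3(5-23)K14Ac peptide (50 nM) in PBS pH 7.4, 0.01% Tween-20, preformed 30 min, then compound 30 min at room temperature; top concentration 110uM. AlphaScreen streptavidin donor/nickel chelate acceptor beads (10 ug/mL final), 20 min dark, signal read.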
Sfp PPTase inh: inhibitors of Bacillus subtilis Sfp phosphopantetheinyl transferase; 3.5% of 310,000 active; Q9F4F7; Biochemical Sfp PPTase activity, qHTS; Potency, µM, without a hit: largest response in the series, negative = inhibition, usual class: inhibitors;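 further: the enzyme is Sfp with the accession as filed and its product quenches rhodamine fluorescence; 0% = enzyme reaction without inhibitor and -100% = no enzyme wells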
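After 15 min at room temperature with compound, 15 nM Sfp received 5 uM rhodamine-CoA plus 12.5 uM BHQ-2-ybbR (50 mM Hepes pH 7.6, 10 mM MgCl2). Rate came from the fluorescence difference over 30 min, ex 525/em 598 nm.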
G9a inh: G9a (human) methyltransferase inhibition; Potency, µM (top dose mostly 102 µM), for the others: top-dose activity, negative = inhibition, hits mostly inhibitors; AID 504332; G9a H3K9 monomethylation, AlphaScreen, 2 h; Q96KQ7; 8.8% of 350,000 active; further: on the % scale 0 is the no-effect control and ±100 the full control effect; nearly all actives have a fitted effect of over 75% in size
Target sequence (Q96KQ7 913-1193 limits assumed): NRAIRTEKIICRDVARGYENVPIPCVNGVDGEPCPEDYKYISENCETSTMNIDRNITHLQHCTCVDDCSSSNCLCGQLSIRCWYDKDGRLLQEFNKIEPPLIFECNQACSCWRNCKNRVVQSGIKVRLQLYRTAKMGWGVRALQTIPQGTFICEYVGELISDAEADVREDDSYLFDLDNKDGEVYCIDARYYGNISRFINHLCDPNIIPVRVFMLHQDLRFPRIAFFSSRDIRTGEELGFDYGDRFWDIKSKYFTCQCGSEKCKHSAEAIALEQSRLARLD
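Enzyme 20 nM + cpd, 15 min RT; add b-H3K9 pep 500 nM / SAM 20 uM; 2 h RT; anti-H3K9me1 Ab 0.5 ug/mL + SA donor / anti-rabbit acceptor beads 20 ug/mL each, 10 min; AlphaScreen read.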
JMJD2A Tudor inh: blocks the human JMJD2A Tudor domain; Potency, µM (titrated, usually from 114 µM), for inactives: at the highest dose activity change, negative = inhibition, actives largely listed as inhibitors; AID 504339; O75164; AlphaScreen JMJD2A-Tudor / H3K4me3 peptide binding; 4.4% of 390,000 active; further: on the % scale 0 is the no-effect control and ±100 the full control effect; nearly all actives have a fitted effect of over 50% in size
HP1b binding inh: blocks HP1-beta chromodomain binding to methylated histone tails; P83916; AlphaScreen HP1-beta / biotin-H3K9me3 peptide binding; Potency, µM (doses to about 114 µM), inactives show top-dose activity change, negative = inhibition, usual class: inhibitors; 0.56% of 390,000 active; further: nearly all actives have a fitted effect of over 70% in size
Target sequence (P83916 whole entry, looked up): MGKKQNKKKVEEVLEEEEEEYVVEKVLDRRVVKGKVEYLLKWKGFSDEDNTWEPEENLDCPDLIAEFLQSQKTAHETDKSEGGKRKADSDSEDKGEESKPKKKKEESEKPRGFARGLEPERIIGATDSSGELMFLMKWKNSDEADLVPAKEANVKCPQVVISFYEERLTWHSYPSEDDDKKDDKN
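AlphaScreen: HP1-beta (50 nM) preformed 30 min with biotin-H3(1-18)K9me3 peptide (50 nM) in PBS pH 7.4, 0.01% Tween-20. Compound added for 30 min at RT, then streptavidin donor/nickel chelate acceptor beads (10 ug/mL) for 30 min.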
PLK1 PBD inh: inhibitors of human PLK1 polo-box domain binding; Plk1 PBD binding of FITC phosphopeptide, fluorescence polarization; Potency, µM, inactives show max response, negative = inhibition, hits mostly inhibitors; 2.8% of 360,000 active; AID 720504; further: series mostly up to about 57 µM; on the % scale 0 is the no-effect control and ±100 the full control effect; nearly all actives have a fitted effect of over 65% in size
Active calls of the source: *; u = inconclusive; x = no result shown; ! = a repeat was not active; [ ] = another dose, or the depositor's remark. In the library only some 12% were active in any assay of this set; here they are far more common. The call rests on the fitted dose curve; in most records, active means well fitted curve in the direction sought with a large enough effect; inconclusive means small, poorly fitted or top-dose-only effect, or another doubt; inactive means no such curve, though single readings can be large; an effect the other way counts as inactive or inconclusive. Potency means the concentration at half of the fitted maximal effect.

SMILES	BAZ2B block	Sfp PPTase inh	G9a inh	JMJD2A Tudor inh	HP1b binding inh	PLK1 PBD inh
CCc1ccc(/C=C2\SC(=S)N(CCC(=O)NCCCN3CCOCC3)C2=O)cc1	35µM*	-13%	x	u	-8%	-2%
CC1(C)Cc2c(c(N3CCOCC3)nc3sc(C(=O)Nc4ccc(Cl)cc4)c(N)c23)CO1	3%	32µM*	10µM*!	-33%	-18%	-18%
C=CCn1c(-c2cc(OC)c(OC)c(OC)c2)n[nH]c1=S	-4%	u	u	6.3µM*	11%	-4%
Cc1cc(Nc2cccc(C(F)(F)F)c2)nc2ccc(NC(=O)c3ccc(N(C)C)cc3)cc12	-18%	x	-21%[59 µM]	-14%	33%	x
CCCc1nnc(NC(=O)c2ccc([N+](=O)[O-])cc2)s1	8%	13%	4%[59 µM]	-7%	28%	4%
Cc1ccc(CSCCNC(=O)C2CCN(S(=O)(=O)Cc3ccccc3)CC2)cc1	-12%	x	-1%[59 µM]	-3%	39%	x
Cc1ccc2oc(=O)n(CC(=O)O)c2c1	-2%	4%	-41%	-30%	34%	27µM*
OCCN(Cc1ccccn1)Cc1ccccn1	x	x	x	x	x	-8%
Cc1c(C(=O)Nc2nc(-c3ccc(F)cc3)ns2)oc2ccc(Br)cc12	1%	x	3%[59 µM]	-26%	15%	x
Cc1ccc(CNC(=O)C2CC(=O)N(c3ccc(OCC(=O)N4CCCC4)cc3)C2)cc1 (centres undefined)	14%	-10%	-3%[59 µM]	-15%	18%	1%
O=C1C(=C2CCCCC2)SC(=S)N1Cc1ccco1	u	40µM*	35µM*	56µM*	-23%	21µM*
Cc1ccc(C(=O)N2CCN(c3ccc(NC(=O)c4ccc(Br)o4)cc3)CC2)cc1	u	-15%	u	u	-19%	-2%
COc1ccc(Cl)cc1NC(=S)N(CCCN1CCOCC1)Cc1cn(C)c2ccccc12	u	13µM*	10µM*	u	u	6µM*
O=S(=O)(c1ccc(F)cc1)c1nc(-c2ccccc2F)oc1N1CCCCC1	u	u	u	-25%	-12%	-10%
COCCNCc1ccc(Cl)cc1Cl	-23%	3%	u	-7%	72%	u
CCc1ccccc1N1C(=O)[C@@H]2Cc3ccccc3CN2C1=O	1%	21%	x	10%	48%	3%
Cc1ccc(Nc2ncccc2C(N)=O)cc1	-8%	-2%	-8%	-17%	28%	-15%
CC1CCN(CCOc2ccc(Cl)c(Cl)c2)CC1	-29%	8%	u	10µM*	u	-9%
CCOC(=O)c1ccccc1NC1CC(=O)N(c2ccccc2C)C1=O (centres undefined)	1%	79µM*	u	-20%	7%	-18%
CN1CCN(Cc2c(C#N)c3ccccc3n2C)CC1	-6%	14%	-25%	-2%	26%	-2%
CCOc1ccc(CCNC(=O)c2ccc(CS(=O)(=O)Cc3ccccc3Cl)o2)cc1OCC	u	x	-5%[59 µM]	-27%	26%	x
CC(=O)Oc1ccc(/C=C/C(=O)CC2OC(Oc3cc(OC(C)=O)c4c(c3)O[C@@H](c3ccc(OC(C)=O)cc3)CC4=O)C(OC(C)=O)C(OC(C)=O)C2OC(C)=O)cc1 (some centres undefined)	x	-10%	x	x	x	x
CCOC(=O)CSc1nc(C2CC2)cc(-c2ccc(Cl)cc2)c1C#N	19%	18µM*	-2%[59 µM]	-17%	20%	24µM*
Cc1cccc2sc(NNC(=O)c3ccc4c(c3)OCCO4)nc12	u	40µM*	10µM*	u	6%	-16%
C=C1C2CC[C@]3(CCC4[C@@]5(C)CCC[C@@]4(CN(CCO)C5)[C@@H]3C2)[C@@H]1O (some centres undefined)	x	15%	x	x	x	x
SMILES	BAZ2B block	Sfp PPTase inh	G9a inh	JMJD2A Tudor inh	HP1b binding inh	PLK1 PBD inh
CCN1C(=O)[C@H]2[C@@H](c3ccc(C)cc3)N[C@]3(CCCN(Cc4ccc(OC)cc4)C3=O)[C@H]2C1=O	x	x	x	x	x	-15%
Oc1ccc(-c2cn3ccccc3n2)cc1O	79µM*	u	2µM*	25µM*	u	-1%
CCOc1ccc(CC(=NCCc2ccccc2)C2=C(O)CC(C)(C)CC2=O)cc1OCC	-4%	4%	71µM*	-13%	34%	-9%
O=c1[nH]c(CSc2ncn[nH]2)nc2ccccc12	-3%	-9%	x	u	-3%	1%
Oc1c(Cl)cc(Cl)cc1Sc1cc(Cl)cc(Cl)c1O	50µM*	8%	u	x	x	x
COc1ccc(NC(=S)Nn2cnnc2)cc1OC	-33%	20µM*	4µM*	18µM*	u	15µM*
Cc1cccc(C)c1NC(=O)/C(C#N)=C/c1ccc(-c2ccc(C(=O)O)cc2)o1	u	4%	45µM*	-28%	12%	-4%
O=C(OCC#CCSc1nnc(-c2ccccc2Cl)o1)c1ccc(F)cc1	x	x	x	54%	x	x
CC1CCCCN1CCCNC(=O)Cn1ncc2c3ccccc3n(Cc3ccccc3)c2c1=O (centres undefined)	-1%	x	-2%[59 µM]	-7%	46%	x
Cc1ccccc1Cn1c(O)c(N=NC(=S)Nc2ccccc2F)c2ccccc21	u	12%	13µM*	u	u	0%
Cc1ccc(C(=O)N2CCc3ccccc32)cc1C	x	x	x	6%	40%	-11%
CC(C)Cn1c(-c2ccc(Br)cc2)c[nH]c1=S	u	8%	0.89µM*	50µM*	u	17µM*
COc1cc(Cl)c(C)cc1NC(=O)CSc1sc2c(O)cc(=O)[nH]c2c1C#N	40µM*	u	u	56µM*	1%	15µM*
COc1ccc(OC)c(S(=O)(=O)Nc2c(NC3CCCCC3)c3ccccc3oc2=O)c1	u	10%	9%	-23%	44%	6%
CC1(C)CC(c2nc(-c3ccc([N+](=O)[O-])cc3)cs2)CCO1 (centres undefined)	u	u	50µM*	-14%[57.1 µM]	7%	-20%
COc1ccccc1Nc1ccc(Nc2ccccc2OC)nn1	-34%	11%	50µM*	u	-17%	-1%
CN(C)S(=O)(=O)c1ccc2c(c1)N(CC(=O)NCc1ccc(F)cc1)C(=O)CS2	-19%	x	9%[59 µM]	-16%	65%	x
O=C(C[n+]1ccccc1)N/N=C/c1cc(Br)cc(Br)c1O	10µM*	3%	-12%	22µM*	27%	1%
CC(=O)c1cccc(NC(=O)c2sc(-n3nc(C)c(CCC(C)C)c3C)nc2C)c1	-11%	x	9%[59 µM]	-12%	35%	x
Cc1c(NS(=O)(=O)c2ccccc2)cc(C(C)C)c(O)c1S(=O)(=O)c1ccc(Cl)cc1	-27%	x	12%[59 µM]	-19%	39%	x
COc1ccc(Cl)cc1NC(=O)CSc1ccc(-c2sc(C)nc2C)nn1	-9%	x	5%[59 µM]	-8%	22%[57 µM]	x

High-throughput results deposited in PubChem BioAssay by National Center for Advancing Translational Sciences (NCATS).
